Results reported in PubChem BioAssay AID1159580 (chemical genetic matrix, 2015).
About 2,000 (36%) of roughly 5,500 compounds were called active. Inconclusive results (about 18%) are left out. Some of the results follow. Unmarked numbers belong to inactive results. Rule as the data show it: active = normalized growth mostly below about 0.91 (no sharp cut-off); inconclusive = no clear call, values can overlap the other calls; inactive = mostly above about 0.92.

Experiment: chemical genetic growth profiling, strain panel (AID 1159580);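 also: tested at 20 µM; growth read once vehicle control cultures reached saturation at 30 °C; 1 = growth at the plate median or of vehicle wells; lower values mean less growth of the strain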
Conditions: S. cerevisiae deletion strains, growth OD
[1] = locus YAL013W, strain DEP1, stronger effect = lower value
[2] = locus YBR229C, strain ROT2, stronger effect = lower value
[3] = locus YDL101C, strain DUN1, stronger effect = lower value
[4] = locus YDR150W, strain NUM1, stronger effect = lower value
[5] = locus YEL061C, strain CIN8, stronger effect = lower value
[6] = locus YGR078C, strain PAC10, stronger effect = lower value
[7] = locus YHR030C, strain SLT2, stronger effect = lower value
[8] = locus YHR087W, strain rtc3, stronger effect = lower value
[9] = locus YJR043C, strain POL32, stronger effect = lower value
[10] = locus YJR075W, strain HOC1, stronger effect = lower value
[11] = locus YLR039C, strain RIC1, stronger effect = lower value
[12] = locus YLR058C, strain SHM2 (second series), stronger effect = lower value
[13] = locus YLR085C, strain ARP6, stronger effect = lower value
[14] = locus YLR262C, strain YPT6, stronger effect = lower value
[15] = locus YML094W, strain GIM5, stronger effect = lower value
[16] = locus YMR219W, strain ESC1, stronger effect = lower value
[17] = locus YMR307W, strain GAS1, stronger effect = lower value
[18] = locus YNL128W, strain TEP1, stronger effect = lower value
[19] = locus YNL153C, strain GIM3, stronger effect = lower value
[20] = locus YNL298W, strain CLA4 (second series), stronger effect = lower value
[21] = locus YNL322C, strain KRE1, stronger effect = lower value
[22] = locus YNR030W, strain Alg12, stronger effect = lower value
[23] = locus YPL055C, strain LGE1, stronger effect = lower value
[24] = locus YPL241C, strain CIN2, stronger effect = lower value
[25] = locus YPR135W, strain CTF4, stronger effect = lower value

`O=C(Nc1cc(-c2ccccc2)[nH]n1)c1ccccc1` gave a normalized growth [1] of 0.938, a normalized growth [2] of 0.947 and a normalized growth [3] of 0.935. For the same compound, the normalized growth (locus YDL134C, strain PPH21, stronger effect = lower value) was 0.923, the normalized growth [4] was 1.03 and the normalized growth [5] was 0.867 (active). The normalized growth [6] was 0.936, the normalized growth [7] was 0.619 (active) and the normalized growth [8] was 0.913. The normalized growth [9] was 0.919 (active), the normalized growth [10] was 0.902 and the normalized growth (locus YKL190W, strain CNB1, stronger effect = lower value) was 0.89 (active). The normalized growth [11] was 0.719 (active), the normalized growth [12] was 0.982 and the normalized growth [13] was 0.634 (active). For the same compound, the normalized growth [14] was 0.79 (active), the normalized growth [15] was 0.888 and the normalized growth [16] was 0.968. For the same compound, the normalized growth [17] was 0.492 (active), the normalized growth [18] was 0.973 and the normalized growth [19] was 0.946. For the same compound, the normalized growth [20] was 0.844, the normalized growth [21] was 0.988 and the normalized growth [22] was 0.867 (active). For the same compound, the normalized growth (locus YOL006C, strain TOP1, stronger effect = lower value) was 0.63 (active), the normalized growth [23] was 0.907 and the normalized growth [24] was 0.865. The normalized growth [25] was 0.488 (active).

With `CC(C)(C)c1ccc(-c2cc(NC(=O)c3ccc(Cl)cc3)n[nH]2)cc1` the normalized growth (locus YAR019C, strain CDC15, stronger effect = lower value) was 0.986, the normalized growth (locus YBL105C, strain PKC1, stronger effect = lower value) was 1.02 and the normalized growth (locus YBR135W, strain CKS1, stronger effect = lower value) was 1.02. It also gave a normalized growth (locus YBR136W, strain MEC1, stronger effect = lower value) of 1.01, a normalized growth (locus YBR160W, strain CDC28, stronger effect = lower value) of 0.99 and a normalized growth (locus YDL017W, strain CDC7, stronger effect = lower value) of 1. For the same compound, the normalized growth (locus YDL028C, strain MPS1, stronger effect = lower value) was 1.03, the normalized growth [3] was 1.01 and the normalized growth (locus YDL108W, strain KIN28, stronger effect = lower value) was 1.01. The normalized growth (locus YDL132W, strain cdc53, stronger effect = lower value) was 1.03, the normalized growth (locus YDL214C, strain PRR2, stronger effect = lower value) was 1.04 and the normalized growth (locus YDR052C, strain DBF4, stronger effect = lower value) was 0.995. For the same compound, the normalized growth (locus YDR054C, strain cdc34, stronger effect = lower value) was 1.01, the normalized growth (locus YDR226W, strain ADK1, stronger effect = lower value) was 1.01 and the normalized growth (locus YDR477W, strain SNF1, stronger effect = lower value) was 1.02. The normalized growth (locus YER123W, strain YCK3, stronger effect = lower value) was 1.01, the normalized growth (locus YER133W, strain GLC7, stronger effect = lower value) was 1.02 and the normalized growth (locus YFL009W, strain cdc4, stronger effect = lower value) was 1.02. The normalized growth (locus YFL029C, strain CAK1, stronger effect = lower value) was 1.01, the normalized growth (locus YFR003C, strain YPI1, stronger effect = lower value) was 1.01 and the normalized growth (locus YFR019W, strain FAB1, stronger effect = lower value) was 1.01. For the same compound, the normalized growth (locus YFR028C, strain CDC14, stronger effect = lower value) was 1.01, the normalized growth (locus YGR040W, strain KSS1, stronger effect = lower value) was 1.03 and the normalized growth (locus YGR052W, strain FMP48, stronger effect = lower value) was 0.995. It also gave a normalized growth (locus YGR092W, strain DBF2, stronger effect = lower value) of 0.933, a normalized growth [7] of 1.08 and a normalized growth (locus YHR079C, strain IRE1, stronger effect = lower value) of 1.1. It also gave a normalized growth (locus YHR082C, strain KSP1, stronger effect = lower value) of 1.1, a normalized growth (locus YHR205W, strain SCH9, stronger effect = lower value) of 0.96 and a normalized growth (locus YIL147C, strain SLN1, stronger effect = lower value) of 1.04. For the same compound, the normalized growth (locus YJL095W, strain BCK1, stronger effect = lower value) was 0.999, the normalized growth (locus YJL128C, strain PBS2, stronger effect = lower value) was 0.978 and the normalized growth (locus YJL157C, strain FAR1, stronger effect = lower value) was 1.01. For the same compound, the normalized growth (locus YJR016C, strain ILV3, stronger effect = lower value) was 1.03, the normalized growth (locus YJR066W, strain TOR1 (second series), stronger effect = lower value) was 0.983 and the normalized growth (locus YJR066W, strain TOR1, stronger effect = lower value) was 1.05. The normalized growth (locus YKL048C, strain ELM1, stronger effect = lower value) was 1.03, the normalized growth (locus YKL067W, strain YNK1, stronger effect = lower value) was 1.02 and the normalized growth (locus YKL101W, strain HSL1, stronger effect = lower value) was 1.05. For the same compound, the normalized growth (locus YKL193C, strain SDS22, stronger effect = lower value) was 1.03, the normalized growth (locus YKL203C, strain TOR2, stronger effect = lower value) was 1.09 and the normalized growth (locus YLR113W, strain HOG1, stronger effect = lower value) was 1.03. The normalized growth (locus YLR133W, strain CKI1, stronger effect = lower value) was 1.02, the normalized growth (locus YLR403W, strain SFP1, stronger effect = lower value) was 0.971 and the normalized growth (locus YML070W, strain DAK1, stronger effect = lower value) was 1.04. It also gave a normalized growth (locus YMR001C, strain CDC5, stronger effect = lower value) of 1, a normalized growth (locus YMR205C, strain PFK2 (second series), stronger effect = lower value) of 0.99 and a normalized growth (locus YMR277W, strain FCP1, stronger effect = lower value) of 1.02. For the same compound, the normalized growth (locus YNL006W, strain LST8, stronger effect = lower value) was 0.999, the normalized growth (locus YNL020C, strain ARK1, stronger effect = lower value) was 1.03 and the normalized growth (locus YNL161W, strain CBK1, stronger effect = lower value) was 1.02. The normalized growth (locus YNL183C, strain NPR1, stronger effect = lower value) was 1.04, the normalized growth (locus YNL207W, strain RIO2, stronger effect = lower value) was 1.01 and the normalized growth (locus YNL222W, strain SSU72, stronger effect = lower value) was 0.992. The normalized growth (locus YNL307C, strain MCK1 (second series), stronger effect = lower value) was 1, the normalized growth (locus YOL078W, strain AVO1, stronger effect = lower value) was 1.01 and the normalized growth (locus YOL136C, strain PFK27, stronger effect = lower value) was 1.03. The normalized growth (locus YOR061W, strain CKA2, stronger effect = lower value) was 0.993, the normalized growth (locus YOR119C, strain RIO1, stronger effect = lower value) was 1.1 and the normalized growth (locus YOR231W, strain MKK1, stronger effect = lower value) was 1.02. The normalized growth (locus YOR329C, strain SCD5, stronger effect = lower value) was 1.04, the normalized growth (locus YPL031C, strain PHO85, stronger effect = lower value) was 1.02 and the normalized growth (locus YPL153C, strain RAD53, stronger effect = lower value) was 1.01. The normalized growth (locus YPL204W, strain HRR25, stronger effect = lower value) was 1.01, the normalized growth (locus YPL209C, strain IPL1, stronger effect = lower value) was 1.01 and the normalized growth (locus YPL256C, strain CLN2, stronger effect = lower value) was 1.21 [resistant] (active). It also gave a normalized growth (locus YPR025C, strain CCL1, stronger effect = lower value) of 1, a normalized growth (locus YPR106W, strain ISR1, stronger effect = lower value) of 1.01 and a normalized growth (locus YPR111W, strain DBF20, stronger effect = lower value) of 1. The normalized growth (strain NNK1, stronger effect = lower value) was 1.01 and the normalized growth (strain TSCII, stronger effect = lower value) was 1.03.

`Cc1cc(NS(=O)(=O)c2ccc(NC(=O)c3ccccc3)cc2)no1` gave a normalized growth [1] of 0.988, a normalized growth [2] of 0.995 and a normalized growth [3] of 0.979. The normalized growth [4] was 1.03, the normalized growth [5] was 1.03 and the normalized growth [6] was 0.984. For the same compound, the normalized growth [7] was 1.03, the normalized growth [8] was 1.01 and the normalized growth [9] was 0.983. For the same compound, the normalized growth [10] was 0.992, the normalized growth [11] was 1.02 and the normalized growth [12] was 1.02. It also gave a normalized growth [13] of 1.05, a normalized growth [14] of 0.986 and a normalized growth [15] of 1.02. The normalized growth [16] was 1.01, the normalized growth (locus YMR263W, strain SAP30, stronger effect = lower value) was 0.916 and the normalized growth [17] was 1.03. The normalized growth [18] was 1, the normalized growth [19] was 1 and the normalized growth [20] was 1. It also gave a normalized growth [21] of 1.01, a normalized growth [22] of 1 and a normalized growth [23] of 1.03. It also gave a normalized growth [24] of 1.02 and a normalized growth [25] of 0.991.
